Test results taken from PubChem BioAssay (Tox21).
Values joined by “and” are separate entries in the source; they are usually repeats but may differ in a detail not shown here. Identical values can stand only once. Inconclusive results are not listed. Active and inactive are the calls of the source. Unless noted, calls come from the whole dose curve; as a rule, active = well fitted curve in the direction sought with a large enough effect in the repeat runs; inconclusive = weak or mixed curves; inactive = no such curve, though single readings can be large; an effect the other way counts as inactive or inconclusive.

Columns and labels:
[1] = qHTS assay to identify small molecule agonists of the sonic hedgehog signaling (Shh) pathway (AID 1259368; calls by dose curve; note: series mostly up to about 92 µM; nearly all actives have a fitted effect of over 15% in size)
How it was run: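 NIH/3T3-derived 3T3Gli1-Luc cells carrying a stably integrated Gli1 response element–firefly luciferase reporter were plated, left 4 hr at 37 C, then given compounds in DMSO for 24 hr. Luminescence was read 30 min after adding luciferase reagent.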

[2] = qHTS assay to identify small molecule antagonists of the sonic hedgehog signaling (Shh) pathway (AID 1259369; calls by dose curve; note: nearly all actives have a fitted effect of over 45% in size; note: potency is the fitted concentration of half-maximal effect)
How it was run: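 NIH/3T3-derived 3T3Gli1-Luc cells with stably integrated Gli1-Luc reporter were preincubated 4hr at 37 C, then given compounds in DMSO plus Shh conditioned medium and incubated 24hr. Firefly luciferase luminescence read after 30min reagent at room temperature.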

[3] = biological target: Estrogen receptor beta (Homo sapiens) (UniProt Q92731); assay: qHTS assay to identify small molecule agonists of the estrogen receptor beta (ER-beta) signaling pathway (AID 1259377; active = well fitted activation curve with a large enough effect in the signal ratio in the repeat runs, not every such curve was filed as active; the % refers to the signal ratio)
Chain of Estrogen receptor beta (Homo sapiens) (Q92731 whole entry, looked up): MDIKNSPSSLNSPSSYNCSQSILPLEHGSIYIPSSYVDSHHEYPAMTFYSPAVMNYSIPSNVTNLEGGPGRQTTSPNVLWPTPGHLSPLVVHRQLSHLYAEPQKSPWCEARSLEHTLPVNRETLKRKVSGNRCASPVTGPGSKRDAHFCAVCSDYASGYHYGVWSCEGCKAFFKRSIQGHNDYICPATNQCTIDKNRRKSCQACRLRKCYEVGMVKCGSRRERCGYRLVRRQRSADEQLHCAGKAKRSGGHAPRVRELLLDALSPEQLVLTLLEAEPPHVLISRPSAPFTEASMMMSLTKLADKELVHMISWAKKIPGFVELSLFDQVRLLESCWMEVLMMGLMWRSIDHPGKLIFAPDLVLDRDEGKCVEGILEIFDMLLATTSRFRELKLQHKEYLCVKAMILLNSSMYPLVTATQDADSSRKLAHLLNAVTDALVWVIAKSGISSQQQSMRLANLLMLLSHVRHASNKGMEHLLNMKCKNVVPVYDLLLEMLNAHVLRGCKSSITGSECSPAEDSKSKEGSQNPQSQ
How it was run: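 Reporter cells (HEK293T, ER-beta-UAS-bla) receive compounds or DMSO after a 6 hr pre-incubation. They then incubate 16 hr at 37C/5% CO2, and fluorescence from LiveBLAzer B/G substrate is measured after 2 hours at room temperature.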

[4] = biological target: Estrogen receptor beta (Homo sapiens) (UniProt Q92731); assay: qHTS assay to identify small molecule antagonists of the estrogen receptor beta (ER-beta) signaling pathway (AID 1259378; active = well fitted inhibition curve with a large enough effect in the signal ratio in the repeat runs, not every such curve was filed as active; the % refers to the signal ratio)
How it was run: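 Antagonist mode: compounds added to beta-lactamase reporter HEK293T ER-beta-UAS cells stimulated with E2 (1nM final), 16 hr at 37C. LiveBLAzer B/G FRET substrate, 2 hours room temperature, fluorescence read-out.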

[5] = qHTS assay to identify small molecule agonists of the estrogen receptor beta (ER-beta) signaling pathway - cell viability counter screen (AID 1259380); note: nearly all actives have a fitted effect of over 30% in size
How it was run: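 ER-beta-UAS-bla HEK293T cells in medium with 2% charcoal-stripped FBS were preincubated 6 hr at 37C, dosed with compound in DMSO for 16 hr, then after the bla read, CellTiter-Glo was added for 30 min at room temperature; luminescence recorded.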

[6] = qHTS assay to identify small molecule antagonists of the estrogen receptor beta (ER-beta) signaling pathway - cell viability counter screen (AID 1259382);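 note: HEK293T cells carrying ER-beta-UAS-bla reporter stimulated with estradiol; series mostly up to about 92 µM; nearly all actives have a fitted effect of over 55% in size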
How it was run: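 ER-beta-UAS-bla HEK293T cells (2,000/well, 2% charcoal-stripped FBS) were pre-incubated 6 hr at 37C, then given compound plus 1nM final 17-beta-estradiol for 16 hr. Viability was read in the same wells by CellTiter-Glo luminescence after 30 min at room temperature.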

[7] = qHTS assay to identify small molecule agonists or antagonists of the thyroid stimulating hormone receptor (TSHR) signaling pathway - wild type cell line counter screen (AID 1259384; calls by dose curve)
How it was run: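 Counter screen in untransfected Hek293: compounds (15-point titration, triplicate) plus phosphodiesterase inhibitor Ro20-1724 added after 18 h plating; 30 min RT. Intracellular cAMP via competitive d2/cryptate immunoassay, 1 h incubation.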

[8] = biological target: Thyrotropin receptor (Homo sapiens) (UniProt P16473); assay: qHTS assay to identify small molecule antagonists of the thyroid stimulating hormone receptor (TSHR) signaling pathway (AID 1259385; calls by dose curve; note: nearly all actives have a fitted effect of over 20% in size)
Chain of Thyrotropin receptor (Homo sapiens) (P16473 whole entry, looked up): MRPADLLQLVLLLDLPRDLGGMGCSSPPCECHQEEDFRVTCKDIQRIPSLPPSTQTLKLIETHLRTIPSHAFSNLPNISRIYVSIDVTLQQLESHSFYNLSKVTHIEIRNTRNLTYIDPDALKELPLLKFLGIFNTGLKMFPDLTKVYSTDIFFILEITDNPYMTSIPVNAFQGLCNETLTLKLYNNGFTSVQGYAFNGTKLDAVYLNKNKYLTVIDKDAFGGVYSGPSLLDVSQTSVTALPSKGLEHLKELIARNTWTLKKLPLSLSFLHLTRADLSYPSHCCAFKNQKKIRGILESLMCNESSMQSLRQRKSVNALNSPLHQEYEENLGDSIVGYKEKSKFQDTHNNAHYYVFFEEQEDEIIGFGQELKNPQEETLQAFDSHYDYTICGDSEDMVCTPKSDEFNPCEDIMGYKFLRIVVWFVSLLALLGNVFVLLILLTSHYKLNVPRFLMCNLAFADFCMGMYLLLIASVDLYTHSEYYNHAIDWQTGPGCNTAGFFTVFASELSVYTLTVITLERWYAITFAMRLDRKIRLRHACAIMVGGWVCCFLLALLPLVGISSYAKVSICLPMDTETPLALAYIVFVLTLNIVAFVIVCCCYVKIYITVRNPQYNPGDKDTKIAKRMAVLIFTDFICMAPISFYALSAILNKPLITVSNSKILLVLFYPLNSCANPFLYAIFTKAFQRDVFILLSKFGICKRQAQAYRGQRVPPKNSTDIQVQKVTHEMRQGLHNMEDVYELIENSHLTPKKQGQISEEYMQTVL
How it was run: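 Antagonist mode: compound-treated TSHR-expressing HEK293 cells were stimulated with 1.5 ng/mL TSH (final) in presence of Ro20-1724 for 30 min at RT. HTRF cAMP detection after 1 h; each compound tested at 15 concentrations, triplicate.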

[9] = qHTS assay to identify small molecule agonists of the estrogen receptor alpha (ER-alpha) signaling pathway in the presence of an antagonist - cell viability counter screen (AID 1259386);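 note: series mostly up to about 92 µM; cells exposed to compounds for 22 h at 37 °C before the viability read; nearly all actives have a fitted effect of over 30% in size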
How it was run: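 VM7Luc4E2 cells (endogenous full-length ER-alpha, 4×ERE-luciferase) were held 5 days in phenol red-free medium with 10% charcoal-stripped FBS, plated, then given 10.0nM ICI-182,780 and compounds at 15 concentrations for 22hr at 37C; viability read by CellTiter-Fluor fluorescence.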

[10] = biological target: Progesterone receptor (Homo sapiens) (UniProt P06401); assay: qHTS assay to identify small molecule agonists of the progesterone receptor (PR) signaling pathway (AID 1346784; calls by dose curve; note: nearly all actives have a fitted effect of over 30% in size)
Chain of Progesterone receptor (Homo sapiens) (P06401 whole entry, looked up): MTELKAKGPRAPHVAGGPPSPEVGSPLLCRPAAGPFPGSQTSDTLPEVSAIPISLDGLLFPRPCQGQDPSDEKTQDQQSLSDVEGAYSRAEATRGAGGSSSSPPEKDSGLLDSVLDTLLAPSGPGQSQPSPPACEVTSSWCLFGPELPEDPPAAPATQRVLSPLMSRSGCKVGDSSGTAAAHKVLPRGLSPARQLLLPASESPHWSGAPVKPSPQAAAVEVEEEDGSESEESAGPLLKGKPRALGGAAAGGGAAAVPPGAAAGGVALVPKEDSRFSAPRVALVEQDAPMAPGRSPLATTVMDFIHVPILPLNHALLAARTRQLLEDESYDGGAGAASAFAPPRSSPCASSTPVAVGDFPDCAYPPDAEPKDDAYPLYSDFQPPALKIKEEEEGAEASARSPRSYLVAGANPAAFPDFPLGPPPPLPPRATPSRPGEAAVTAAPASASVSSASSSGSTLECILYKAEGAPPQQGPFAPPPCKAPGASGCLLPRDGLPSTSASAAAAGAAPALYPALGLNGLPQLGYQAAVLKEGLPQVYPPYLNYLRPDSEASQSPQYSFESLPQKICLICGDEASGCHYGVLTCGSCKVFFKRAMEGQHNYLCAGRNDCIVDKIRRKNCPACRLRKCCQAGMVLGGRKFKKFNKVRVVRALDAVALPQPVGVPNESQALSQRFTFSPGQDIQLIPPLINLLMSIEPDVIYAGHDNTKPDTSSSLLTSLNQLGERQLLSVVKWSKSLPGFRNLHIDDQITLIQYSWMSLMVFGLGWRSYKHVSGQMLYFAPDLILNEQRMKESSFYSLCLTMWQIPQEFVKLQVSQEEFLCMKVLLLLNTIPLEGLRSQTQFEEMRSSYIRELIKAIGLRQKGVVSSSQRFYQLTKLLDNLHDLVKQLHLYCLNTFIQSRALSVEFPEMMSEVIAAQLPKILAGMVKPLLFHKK
How it was run: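 Reporter assay, GripTite PR-UAS-bla HEK 293T cells: 16 hr exposure to DMSO-dissolved compounds at 37C, 5% CO2, in steroid-depleted (2% charcoal-stripped FBS) medium; beta-lactamase measured by FRET fluorescence.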

[11] = biological target: Progesterone receptor (Homo sapiens) (UniProt P06401); assay: qHTS assay to identify small molecule antagonists of the progesterone receptor (PR) signaling pathway (AID 1346795; active = well fitted inhibition curve with a large enough effect in the signal ratio in the repeat runs, not every such curve was filed as active; the % refers to the signal ratio)
How it was run: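 Stimulus R5020 at 1 nM final; cells HEK293T PR-UAS-bla; medium with 2% charcoal-stripped FBS; compound exposure 16 hr at 37C, 5% CO2; detection by FRET beta-lactamase substrate, 2 hr, room temperature.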

[12] = qHTS assay to identify small molecule antagonists of the progesterone receptor (PR) signaling pathway - cell viability counter screen (AID 1346798); note: series mostly up to about 92 µM; nearly all actives have a fitted effect of over 50% in size
How it was run: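 In the same plates used for the beta-lactamase readout, cell viability of compound- and R5020-treated PR-UAS-bla HEK293T cells (16 hr, 37C) was assessed by CellTiter-Glo luminescence.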

[13] = qHTS assay to identify small molecule agonists of the progesterone receptor (PR) signaling pathway - cell viability counter screen (AID 1346799; calls by dose curve; note: nearly all actives have a fitted effect of over 45% in size)
How it was run: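 Multiplexed viability read: CellTiter-Glo luminescence, 30 min RT, following LiveBLAzer FRET measurement on PR-UAS-bla HEK293T cells exposed to compounds 16 hr.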

[14] = qHTS assay to identify small molecule antagonists of the TGF-beta/Smad signaling pathway - cell viability counter screen (AID 1346824); note: nearly all actives have a fitted effect of over 50% in size
How it was run: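 Cytotoxicity counter-screen run in the same wells as the beta-lactamase Smad reporter read: CellTiter-Glo luminescence after 30 min at room temperature. HEK 293T SBE-bla cells had 5 hr compound exposure at 37 C with TGF-beta1 (0.25 ng/mL stock).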

[15] = qHTS assay to identify small molecule agonists of the TGF-beta/Smad signaling pathway - cell viability counter screen (AID 1346829); note: top concentration of the series differs between compounds; nearly all actives have a fitted effect of over 45% in size
How it was run: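 In parallel with the Smad reporter read, viability of HEK 293T cells stably carrying SBE-bla is quantified by ATP luminescence following 5 hr compound treatment.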

[16] = qHTS assay to identify small molecule agonists of the TGF-beta/Smad signaling pathway (AID 1346859; active = well fitted activation curve with a large enough effect in the signal ratio in the repeat runs, not every such curve was filed as active; the % refers to the signal ratio; note: series mostly up to about 77 µM)
How it was run: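 Screening used HEK 293T SBE-bla cells at 4,000/well. Test agents: 5 hr, 37 C. Detection: FRET substrate, 2 hr RT, then excitation 405 nm with emissions at 460 and 530 nm.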

[17] = qHTS assay to identify small molecule agonists of the androgen receptor (AR) signaling pathway in the presence of an antagonist - cell viability counter screen (AID 1259379); note: series mostly up to about 92 µM; nearly all actives have a fitted effect of over 25% in size
How it was run: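 MDA-kb2 human breast carcinoma cells (stable MMTV-luciferase, AR/GR responsive) were seeded 3,000 cells/well, pre-incubated 5 hr at 37C without CO2, then given 3.0uM nilutamide and compounds at 15 concentrations for 16 hr. Viability was read by CellTiter-Fluor fluorescence.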

[18] = biological target: Estrogen receptor (Homo sapiens) (UniProt P03372); assay: qHTS assay to identify small molecule agonists of the estrogen receptor alpha (ER-alpha) signaling pathway in the presence of an antagonist (AID 1259383; calls by dose curve; note: top concentration of the series differs between compounds; nearly all actives have a fitted effect of over 15% in size)
Chain of Estrogen receptor (Homo sapiens) (P03372 whole entry, looked up): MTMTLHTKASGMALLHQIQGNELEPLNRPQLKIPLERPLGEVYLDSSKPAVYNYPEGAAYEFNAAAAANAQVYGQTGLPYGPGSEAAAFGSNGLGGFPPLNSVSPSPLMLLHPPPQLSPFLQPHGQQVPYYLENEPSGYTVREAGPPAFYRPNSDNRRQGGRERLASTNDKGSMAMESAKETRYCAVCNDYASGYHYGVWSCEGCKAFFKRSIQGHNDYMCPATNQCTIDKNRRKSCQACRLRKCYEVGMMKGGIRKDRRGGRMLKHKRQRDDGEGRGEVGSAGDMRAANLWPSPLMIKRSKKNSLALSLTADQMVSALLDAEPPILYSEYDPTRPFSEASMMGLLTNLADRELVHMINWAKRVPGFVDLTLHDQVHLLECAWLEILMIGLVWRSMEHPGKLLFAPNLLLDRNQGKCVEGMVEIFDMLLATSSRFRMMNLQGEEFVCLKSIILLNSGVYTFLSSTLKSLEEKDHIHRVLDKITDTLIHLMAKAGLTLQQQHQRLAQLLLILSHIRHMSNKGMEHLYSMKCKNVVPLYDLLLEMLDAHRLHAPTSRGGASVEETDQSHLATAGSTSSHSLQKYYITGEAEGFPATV
How it was run: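 VM7Luc4E2 cells (endogenous full-length ER-alpha, 4×ERE-luciferase) were precultured 5 days in phenol red-free medium with 10% charcoal-stripped FBS, given 10.0nM ICI-182,780 (final), then treated with compounds at 15 concentrations for 22hr at 37C; luminescence read with ONE-Glo.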

[19] = biological target: Thyrotropin-releasing hormone receptor (Homo sapiens) (UniProt P34981); assay: qHTS assay to identify small molecule antagonists of the thyrotropin-releasing hormone receptor (TRHR) signaling pathway (AID 1346877; active = well fitted inhibition curve with a large enough effect in the repeat runs, not every such curve was filed as active; note: series mostly up to about 51 µM)
Chain of Thyrotropin-releasing hormone receptor (Homo sapiens) (P34981 whole entry, looked up): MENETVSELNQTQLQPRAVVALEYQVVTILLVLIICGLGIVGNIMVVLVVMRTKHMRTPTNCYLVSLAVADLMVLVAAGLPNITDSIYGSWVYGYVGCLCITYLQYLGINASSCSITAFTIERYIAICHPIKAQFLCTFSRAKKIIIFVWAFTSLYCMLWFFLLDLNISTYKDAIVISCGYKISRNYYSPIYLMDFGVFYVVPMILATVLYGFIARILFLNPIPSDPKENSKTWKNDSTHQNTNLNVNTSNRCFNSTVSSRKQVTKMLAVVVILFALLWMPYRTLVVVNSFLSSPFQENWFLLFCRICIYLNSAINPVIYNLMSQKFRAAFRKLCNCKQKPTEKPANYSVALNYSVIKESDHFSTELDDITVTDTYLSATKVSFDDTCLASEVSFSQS
How it was run: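 TRHR-expressing HEK293 cells were seeded, cultured 18 h at 37 °C, then loaded with calcium dye for 2 h. Compounds were pre-incubated 5 min at room temperature before 1 nM TRH (final) was added, and kinetic fluorescence was recorded for 3 min.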

[20] = biological target: Androgen receptor (Homo sapiens) (UniProt P10275); assay: qHTS assay to identify small molecule agonists of the androgen receptor (AR) signaling pathway in the presence of an antagonist (AID 1259381; calls by dose curve; note: nearly all actives have a fitted effect of over 15% in size)
Chain of Androgen receptor (Homo sapiens) (P10275 whole entry, looked up): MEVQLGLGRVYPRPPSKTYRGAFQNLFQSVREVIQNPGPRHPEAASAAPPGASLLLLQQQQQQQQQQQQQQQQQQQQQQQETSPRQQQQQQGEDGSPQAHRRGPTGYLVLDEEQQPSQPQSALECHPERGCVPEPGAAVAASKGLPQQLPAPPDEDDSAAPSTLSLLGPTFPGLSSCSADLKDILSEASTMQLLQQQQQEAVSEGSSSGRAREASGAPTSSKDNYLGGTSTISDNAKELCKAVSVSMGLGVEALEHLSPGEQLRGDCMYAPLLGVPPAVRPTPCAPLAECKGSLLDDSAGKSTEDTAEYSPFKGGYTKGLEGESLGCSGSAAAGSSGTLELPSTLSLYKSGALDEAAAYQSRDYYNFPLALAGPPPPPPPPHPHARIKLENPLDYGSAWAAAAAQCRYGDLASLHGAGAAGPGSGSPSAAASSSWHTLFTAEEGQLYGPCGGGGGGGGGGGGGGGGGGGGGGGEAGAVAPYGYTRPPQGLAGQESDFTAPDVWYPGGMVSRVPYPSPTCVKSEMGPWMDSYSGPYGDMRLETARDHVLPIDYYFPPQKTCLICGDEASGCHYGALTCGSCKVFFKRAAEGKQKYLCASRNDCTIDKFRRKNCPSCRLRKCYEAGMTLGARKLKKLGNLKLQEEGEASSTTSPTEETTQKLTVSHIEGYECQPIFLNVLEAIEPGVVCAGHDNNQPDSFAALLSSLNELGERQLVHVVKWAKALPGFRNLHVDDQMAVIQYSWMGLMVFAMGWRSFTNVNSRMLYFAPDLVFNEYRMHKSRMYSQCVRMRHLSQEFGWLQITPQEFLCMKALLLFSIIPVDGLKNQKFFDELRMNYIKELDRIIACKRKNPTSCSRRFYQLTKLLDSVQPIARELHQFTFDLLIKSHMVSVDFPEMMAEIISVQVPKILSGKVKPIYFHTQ
How it was run: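 MDA-kb2 human breast carcinoma cells carrying an MMTV-luciferase reporter (AR- and GR-responsive) were treated with compounds at 15 concentrations plus 3.0uM final nilutamide for 16hr at 37C without CO2; luminescence was read after ONE-Glo addition.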

Measured: Potency

Nc1ccccc1S(=O)(=O)O
not listed: [17] | [18] | [19] | [20]
inactive: all other assays above

C=CCCCCCCCCC=O
not listed: [5] | [11] | [12] | [13] | [15] | [19] | [20]
inactive: all other assays above

CCS(=O)(=O)c1ccc(OC)c(C(=O)OC)c1
not listed: [7] | [8] | [10] | [11] | [13] | [20]
inactive: all other assays above

NS(=O)(=O)c1ccc(C(=O)O)cc1
not listed: [4] | [14] | [15] | [19]
inactive: all other assays above

O=C1CCCC(=O)C1
not listed: [7] | [8] | [9] | [13] | [18] | [20]
inactive: all other assays above

CC(C)NCC(O)c1ccc(NS(C)(=O)=O)cc1 (configuration not stated)
not listed: [10] | [18] | [20]
inactive: all other assays above

COC(=O)C1=C(C)NC(C)=C(C(=O)OC)C1c1ccccc1[N+](=O)[O-]
active: [2] 6.12 µM and 6.68 µM
not listed: [11] | [17] | [20]
inactive: all other assays above

Nc1cc(=O)[nH]c(N)n1
not listed: [4] | [20]
inactive: all other assays above

COC(=O)CC(C)=O
not listed: [15] | [18] | [20]
inactive: all other assays above
